Rows were chosen to be rich in hits. Some 2.9% of all compounds tested hit in one or more screens of this group.
FadD28 FP inh – inhibitors of Mycobacterium tuberculosis FadD28 bisubstrate binding | FadD28 bisubstrate probe binding, fluorescence polarization | inhibition, % at 12.5 µM | actives 0.22% (n = 360,000) | AID 588549; in the data active = inhibition above about 8.5%, passing the limit was not always enough; inconclusive = no clear call, values can overlap the other calls
Mtb hypoxia rep – Mtb hypoxia fluorescent reporter inhibition; M. tuberculosis hypoxia-regulated fluorescent reporter, fluorescence; fluorescence inhibition, % (no concentration beside the values); actives 0.1% (n = 300,000); in the data active = fluorescence inhibition mostly above about 23%, no sharp cut-off; inactive = mostly below about 17%
Mtb BioA inh – BioA (M. tuberculosis) enzyme inhibition. purified M. tuberculosis BioA enzyme, plate reader. inhibition, % at 9.99 µM. actives 0.096% (n = 360,000); in the data active = inhibition above about 40%; inconclusive = no clear call, values can overlap the other calls
GDH-TPI inh – GDH-TPI coupled enzyme inhibition counter-screen; GDH-TPI coupled enzyme counterscreen, NADH absorbance; inhibition, % at 4.8 µM; actives 1.2% (n = 360,000); AID 588335; in the data active = inhibition above about 30%
FBA Mtb inh – inhibitors of M. tuberculosis fructose-bisphosphate aldolase; inhibition, % at 1 µM; actives 2.3% (n = 360,000); purified M. tuberculosis FBA, fluorescence read-out; AID 588726; in the data active = inhibition above about 27%
Target sequence (P9WQA3 whole entry, looked up): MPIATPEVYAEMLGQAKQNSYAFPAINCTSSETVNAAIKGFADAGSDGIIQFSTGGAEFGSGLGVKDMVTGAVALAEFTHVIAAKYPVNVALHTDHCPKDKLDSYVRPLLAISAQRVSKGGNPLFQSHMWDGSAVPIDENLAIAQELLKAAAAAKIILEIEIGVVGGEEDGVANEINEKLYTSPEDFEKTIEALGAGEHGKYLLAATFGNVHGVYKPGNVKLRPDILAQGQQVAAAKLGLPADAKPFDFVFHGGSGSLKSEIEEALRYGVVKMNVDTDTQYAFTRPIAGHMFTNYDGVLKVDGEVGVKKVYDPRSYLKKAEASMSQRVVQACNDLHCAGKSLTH
Hits are given with their value; i = inactive; ? = inconclusive; nt = no result shown; + = active, no number; ! = not active in a repeat.

SMILES	FadD28 FP inh	Mtb hypoxia rep	Mtb BioA inh	GDH-TPI inh	FBA Mtb inh
Cc1ccsc1C=NN=Cc1sccc1C	nt	i	nt	nt	nt
COc1ccc(/C=N/NC(=O)c2cc(C)oc2C)cc1OCc1ccccc1	i	nt	i	32.4	i
COc1cc(OC)c2ccc(=O)oc2c1	i	nt	i	i	+
CCOc1ccc(-n2cnnn2)cc1S(=O)(=O)NCc1ccccc1	i	i	i	i	i
Cn1c(=O)n(C)c2cc(/C=N/NC(=O)c3ccc(Cl)cc3)ccc21	i	nt	i	50.6	i
CCOC(=O)N1CCN(CCC(=O)Nc2cc([N+](=O)[O-])ccc2OC)CC1	i	i	nt	i	i
Clc1ccc2nc3ccccn3c2c1	i	i	i	i	178
COc1cccc(CNC(=O)c2cc(C3CC3)nc3c2cnn3C(C)C)c1	i	i	i	i	i
COc1ccc(CC(=O)c2ccc(O)cc2O)cc1	i	nt	i	43	i
O=C(NCc1ccccc1)c1sc(=S)n2c1[nH]c(=O)c1ccccc12	41	i	i	i	i
CN1C(=O)NC(c2ccc(O)cc2)C(C(=O)c2cccs2)C1(O)C(F)(F)F (stereo not drawn)	i	i	i	43.4	i
COc1ccc(C(=O)NCC(=O)N2CCC3(CC2)NCCc2[nH]cnc23)cc1	i	i	i	i	i
COc1ccc(C(C[N+](=O)[O-])C2(c3ccc(OC)c(OC)c3)C(=O)c3ccccc3C2=O)cc1 (stereo not drawn)	i	nt	i	41	i
Cc1ccc(S(=O)(=O)N[C@@H]2CC[C@H](CC(=O)NCCc3ccncc3)O[C@H]2CO)cc1	nt	nt	i	nt	nt
COCC#Cc1ccc2c(c1)O[C@@H](CN(C)C(C)=O)[C@@H](C)CN([C@@H](C)CO)S2(=O)=O	nt	nt	i	nt	nt
COc1ccccc1NC(=O)c1cnc2n(c1=O)CCS2	i	nt	i	37	i
O=C(O)C[C@@H]1CC[C@@H](NC(=O)Nc2cc(F)ccc2F)[C@H](CO)O1	nt	nt	i	nt	nt
COc1cc(OC)c2c(=O)c(OC)c(-c3ccc(OC)c(OC)c3)oc2c1	i	nt	i	i	103
CC(C)(C)c1ccc(C(=O)Nc2nnc(SCC(=O)NCC3CCCO3)s2)cc1 (stereo not drawn)	i	i	i	i	i
O=C(CCC1CCCC1)N1CCN(C(=O)c2ccco2)CC1	i	nt	i	i	135
CCOc1ccc(NC(=O)COc2ccc(-n3cnnn3)cc2)cc1	i	i	i	i	i
O=[N+]([O-])c1cc([N+](=O)[O-])c2oc(-c3ccccc3)c(Br)c2c1O	26	i	i	i	i
COc1ccc(CN(C)C[C@@H]2OCCCC[C@H](C)Oc3ccc(NC(=O)NC4CCCCC4)cc3C(=O)N([C@@H](C)CO)C[C@@H]2C)cc1	nt	nt	i	nt	nt
COc1cc(N=Nc2cccc(S(N)(=O)=O)c2)c2ccccc2c1N	9.7	i	i	i	i
C=CCN(c1ccccc1)S(=O)(=O)c1cccc(C(=O)Oc2ccc3c(C)cc(=O)oc3c2)c1	i	i	nt	i	+
SMILES	FadD28 FP inh	Mtb hypoxia rep	Mtb BioA inh	GDH-TPI inh	FBA Mtb inh
CC1=C(C#N)c2nc(N)c(C#N)c(C)c2/C1=C\c1ccc(-c2ccccc2C(=O)O)o1	12	i	nt	i	i
CCOc1ccc(-c2c(C(=O)N/N=C/c3ccc(C)s3)nnn2-c2nonc2N)cc1	i	nt	i	37.0	i
C[C@H]1CCCCO[C@@H](CN(C)C(=O)c2ccncc2)[C@@H](C)CN([C@@H](C)CO)C(=O)c2cc(NS(=O)(=O)c3ccccc3)ccc2O1	nt	nt	i	nt	nt
O=c1c2ccccc2c2ccccc2c(=O)n1CC1CCCO1 (stereo not drawn)	i	nt	i	i	i
CCOc1ccc(C(=O)Nc2nnc(SCC(=O)NCC3CCCO3)s2)cc1 (stereo not drawn)	i	i	i	38	i
COc1cccc(-c2cc(NC=O)c3ncc(-c4cccc(C(=O)N(C)C)c4)n3c2)c1	i	nt	i	i	i
C[C@@H]1CN([C@@H](C)CO)C(=O)Cc2cc(NC(=O)Nc3cccc4ccccc34)ccc2O[C@H]1CN(C)S(=O)(=O)c1cn(C)cn1	nt	nt	i	nt	nt
Nc1ccc(C(=O)O)c(O)c1	15.6!	nt	i	i	i
CCC(C)Nc1nc(N)c([N+](=O)[O-])c(Nc2ccccc2OC)n1 (stereo not drawn)	i	nt	i	39.3	i
C=CCNC(=O)c1cc2c(=O)n3ccccc3nc2s1	i	i	i	i	+
CC(C)NC(=O)N(C)C[C@@H]1OCCCC[C@@H](C)Oc2ccc(NS(C)(=O)=O)cc2C(=O)N([C@@H](C)CO)C[C@H]1C	nt	nt	i	nt	nt
O=C1C=CN(Cc2ccccc2)C(c2ccccc2)C1 (stereo not drawn)	i	i	i	35	i
O=C(N/N=C/c1ccccn1)c1[nH]c2ccc([N+](=O)[O-])cc2c1-c1ccccc1	i	nt	i	41.5	i
CN(C)CCCNc1nc(N)c([N+](=O)[O-])c(NCCO)n1	i	i	i	38.2	i
C[C@H]1CN([C@@H](C)CO)C(=O)c2cccc(NC(=O)C3CCOCC3)c2O[C@H]1CN(C)S(=O)(=O)c1ccccc1	nt	nt	i	nt	nt
CNC[C@H]1Oc2c(N)cccc2C(=O)N([C@@H](C)CO)C[C@@H]1C	nt	nt	i	nt	nt
CCC1(C)Cc2ccccc2-c2nc(NCCO)n(-c3ccccc3)c(=O)c21 (stereo not drawn)	i	i	i	i	176.1
Cn1cc(-c2nnc(-c3ccccc3)o2)c2ccccc21	i	nt	i	i	173

Compound activity (PubChem)
